Assay results reported in ChEMBL document CHEMBL1961873, “Compounds: GSK PKIS; Assays: Nanosyn kinase panel” (2012).

Tests used:
[1] = target: T1, Inhibitor of nuclear factor kappa-B kinase subunit epsilon (Homo sapiens) (UniProt Q14164); settings: at 1 µM;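 note: reported values are averaged percent inhibition figures against human IKKε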
T1 sequence (whole entry): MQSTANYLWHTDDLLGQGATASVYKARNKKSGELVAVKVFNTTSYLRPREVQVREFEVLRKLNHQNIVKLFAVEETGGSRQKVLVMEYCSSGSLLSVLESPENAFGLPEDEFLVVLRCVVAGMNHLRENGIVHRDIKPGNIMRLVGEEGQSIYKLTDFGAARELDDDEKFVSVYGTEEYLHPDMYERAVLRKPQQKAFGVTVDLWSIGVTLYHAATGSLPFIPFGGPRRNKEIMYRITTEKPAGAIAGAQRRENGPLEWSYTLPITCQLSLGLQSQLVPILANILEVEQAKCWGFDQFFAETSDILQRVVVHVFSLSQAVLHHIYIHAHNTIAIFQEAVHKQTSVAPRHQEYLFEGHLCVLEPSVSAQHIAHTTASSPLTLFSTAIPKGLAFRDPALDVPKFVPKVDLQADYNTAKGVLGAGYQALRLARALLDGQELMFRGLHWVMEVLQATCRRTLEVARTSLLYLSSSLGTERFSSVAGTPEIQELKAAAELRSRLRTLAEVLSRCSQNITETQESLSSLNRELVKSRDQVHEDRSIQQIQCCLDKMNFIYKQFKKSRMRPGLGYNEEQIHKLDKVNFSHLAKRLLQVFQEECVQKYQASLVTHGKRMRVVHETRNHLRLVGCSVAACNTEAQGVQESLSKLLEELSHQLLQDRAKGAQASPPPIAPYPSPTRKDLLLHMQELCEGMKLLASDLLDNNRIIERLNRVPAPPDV

[2] = target: T2, Serine/threonine-protein kinase Nek1 (Homo sapiens) (UniProt Q96PY6); settings: at 0.1 µM
T2 sequence (whole entry): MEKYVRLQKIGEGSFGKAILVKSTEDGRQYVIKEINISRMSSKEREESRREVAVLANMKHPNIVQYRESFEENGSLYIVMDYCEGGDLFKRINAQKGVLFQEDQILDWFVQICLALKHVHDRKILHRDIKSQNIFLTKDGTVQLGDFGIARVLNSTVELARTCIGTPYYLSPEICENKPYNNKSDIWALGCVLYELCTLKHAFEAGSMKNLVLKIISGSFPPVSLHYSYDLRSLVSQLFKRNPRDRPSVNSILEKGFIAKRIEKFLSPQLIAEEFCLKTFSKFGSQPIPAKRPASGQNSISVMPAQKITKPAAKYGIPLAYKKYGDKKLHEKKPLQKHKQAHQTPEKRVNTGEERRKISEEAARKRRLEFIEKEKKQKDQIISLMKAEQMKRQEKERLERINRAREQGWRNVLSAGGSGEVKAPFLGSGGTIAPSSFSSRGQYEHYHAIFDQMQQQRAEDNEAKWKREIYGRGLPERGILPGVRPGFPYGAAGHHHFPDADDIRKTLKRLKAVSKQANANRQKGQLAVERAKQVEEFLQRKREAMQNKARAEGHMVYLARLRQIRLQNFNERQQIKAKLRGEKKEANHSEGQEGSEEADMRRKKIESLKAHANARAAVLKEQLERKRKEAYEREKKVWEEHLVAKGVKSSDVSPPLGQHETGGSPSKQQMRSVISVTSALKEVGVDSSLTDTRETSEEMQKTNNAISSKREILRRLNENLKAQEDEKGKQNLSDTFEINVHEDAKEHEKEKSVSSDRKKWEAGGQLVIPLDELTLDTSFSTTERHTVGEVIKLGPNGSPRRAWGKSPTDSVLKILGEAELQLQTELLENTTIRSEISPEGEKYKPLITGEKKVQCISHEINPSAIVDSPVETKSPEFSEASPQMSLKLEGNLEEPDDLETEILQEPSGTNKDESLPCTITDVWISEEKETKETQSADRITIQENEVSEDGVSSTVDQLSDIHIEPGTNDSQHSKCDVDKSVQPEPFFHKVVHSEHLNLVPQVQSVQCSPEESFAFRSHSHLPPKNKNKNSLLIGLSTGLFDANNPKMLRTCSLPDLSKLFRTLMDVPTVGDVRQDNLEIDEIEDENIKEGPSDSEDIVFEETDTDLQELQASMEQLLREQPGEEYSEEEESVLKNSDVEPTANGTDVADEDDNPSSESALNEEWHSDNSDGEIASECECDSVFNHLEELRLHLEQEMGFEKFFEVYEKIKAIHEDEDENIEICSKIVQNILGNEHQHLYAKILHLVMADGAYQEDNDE

[3] = target: T2, Serine/threonine-protein kinase Nek1 (Homo sapiens); settings: at 1 µM
[4] = target: T3, Serine/threonine-protein kinase Nek2 (Homo sapiens) (UniProt P51955); settings: at 0.1 µM
T3 sequence (whole entry): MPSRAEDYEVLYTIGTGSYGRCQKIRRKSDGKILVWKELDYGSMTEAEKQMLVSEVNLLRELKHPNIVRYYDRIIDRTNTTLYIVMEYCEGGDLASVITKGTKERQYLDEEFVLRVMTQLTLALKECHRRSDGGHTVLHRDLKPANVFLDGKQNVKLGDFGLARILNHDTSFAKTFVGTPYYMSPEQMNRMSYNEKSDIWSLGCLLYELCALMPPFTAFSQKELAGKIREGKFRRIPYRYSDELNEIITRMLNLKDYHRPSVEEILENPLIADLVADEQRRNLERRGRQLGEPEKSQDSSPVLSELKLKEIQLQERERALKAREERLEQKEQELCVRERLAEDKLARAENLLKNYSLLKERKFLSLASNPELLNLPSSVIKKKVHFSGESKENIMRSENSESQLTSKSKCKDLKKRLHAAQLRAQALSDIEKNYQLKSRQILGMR

[5] = target: T3, Serine/threonine-protein kinase Nek2 (Homo sapiens); settings: at 1 µM
[6] = target: Serine/threonine-protein kinase Nek6 (Homo sapiens) (UniProt Q9HC98); settings: at 0.1 µM
[7] = target: Serine/threonine-protein kinase Nek6 (Homo sapiens) (UniProt Q9HC98); settings: at 1 µM
[8] = target: Serine/threonine-protein kinase Nek7 (Homo sapiens) (UniProt Q8TDX7); settings: at 0.1 µM
[9] = target: Serine/threonine-protein kinase Nek7 (Homo sapiens) (UniProt Q8TDX7); settings: at 1 µM
[10] = target: T4, Serine/threonine-protein kinase Nek9 (Homo sapiens) (UniProt Q8TD19); settings: at 0.1 µM
T4 sequence (whole entry): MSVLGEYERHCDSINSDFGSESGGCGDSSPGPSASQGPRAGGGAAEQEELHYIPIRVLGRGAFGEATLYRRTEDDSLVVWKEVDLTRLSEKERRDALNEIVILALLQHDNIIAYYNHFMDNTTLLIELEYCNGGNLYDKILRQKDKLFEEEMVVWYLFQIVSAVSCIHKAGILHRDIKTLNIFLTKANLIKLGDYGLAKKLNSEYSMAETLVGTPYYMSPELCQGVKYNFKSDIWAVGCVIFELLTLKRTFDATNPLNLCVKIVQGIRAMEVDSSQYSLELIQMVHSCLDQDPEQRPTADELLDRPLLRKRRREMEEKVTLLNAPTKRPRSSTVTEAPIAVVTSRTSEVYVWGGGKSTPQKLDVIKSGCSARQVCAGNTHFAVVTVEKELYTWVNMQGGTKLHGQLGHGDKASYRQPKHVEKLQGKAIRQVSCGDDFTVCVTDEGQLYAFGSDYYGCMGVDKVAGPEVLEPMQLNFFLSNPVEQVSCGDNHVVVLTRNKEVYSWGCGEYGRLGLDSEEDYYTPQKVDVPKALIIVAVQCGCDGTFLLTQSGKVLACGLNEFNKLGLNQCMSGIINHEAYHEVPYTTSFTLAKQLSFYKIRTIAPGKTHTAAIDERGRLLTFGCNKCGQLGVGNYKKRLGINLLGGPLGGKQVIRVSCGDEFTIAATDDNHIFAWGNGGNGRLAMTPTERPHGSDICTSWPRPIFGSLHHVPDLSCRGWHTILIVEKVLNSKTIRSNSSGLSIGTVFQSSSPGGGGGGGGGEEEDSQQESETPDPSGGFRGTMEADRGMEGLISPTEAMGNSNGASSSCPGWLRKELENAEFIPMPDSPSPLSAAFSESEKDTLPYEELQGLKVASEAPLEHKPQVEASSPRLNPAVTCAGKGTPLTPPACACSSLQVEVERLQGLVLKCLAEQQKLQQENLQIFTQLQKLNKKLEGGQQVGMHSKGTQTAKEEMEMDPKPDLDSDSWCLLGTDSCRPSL

[11] = target: T4, Serine/threonine-protein kinase Nek9 (Homo sapiens); settings: at 1 µM
[12] = target: Serine/threonine-protein kinase PLK1 (Homo sapiens) (UniProt P53350); settings: at 0.1 µM
[13] = target: Serine/threonine-protein kinase PLK1 (Homo sapiens) (UniProt P53350); settings: at 1 µM
[14] = target: T5, Dual specificity protein kinase TTK (Homo sapiens) (UniProt P33981); settings: at 0.1 µM
T5 sequence (whole entry): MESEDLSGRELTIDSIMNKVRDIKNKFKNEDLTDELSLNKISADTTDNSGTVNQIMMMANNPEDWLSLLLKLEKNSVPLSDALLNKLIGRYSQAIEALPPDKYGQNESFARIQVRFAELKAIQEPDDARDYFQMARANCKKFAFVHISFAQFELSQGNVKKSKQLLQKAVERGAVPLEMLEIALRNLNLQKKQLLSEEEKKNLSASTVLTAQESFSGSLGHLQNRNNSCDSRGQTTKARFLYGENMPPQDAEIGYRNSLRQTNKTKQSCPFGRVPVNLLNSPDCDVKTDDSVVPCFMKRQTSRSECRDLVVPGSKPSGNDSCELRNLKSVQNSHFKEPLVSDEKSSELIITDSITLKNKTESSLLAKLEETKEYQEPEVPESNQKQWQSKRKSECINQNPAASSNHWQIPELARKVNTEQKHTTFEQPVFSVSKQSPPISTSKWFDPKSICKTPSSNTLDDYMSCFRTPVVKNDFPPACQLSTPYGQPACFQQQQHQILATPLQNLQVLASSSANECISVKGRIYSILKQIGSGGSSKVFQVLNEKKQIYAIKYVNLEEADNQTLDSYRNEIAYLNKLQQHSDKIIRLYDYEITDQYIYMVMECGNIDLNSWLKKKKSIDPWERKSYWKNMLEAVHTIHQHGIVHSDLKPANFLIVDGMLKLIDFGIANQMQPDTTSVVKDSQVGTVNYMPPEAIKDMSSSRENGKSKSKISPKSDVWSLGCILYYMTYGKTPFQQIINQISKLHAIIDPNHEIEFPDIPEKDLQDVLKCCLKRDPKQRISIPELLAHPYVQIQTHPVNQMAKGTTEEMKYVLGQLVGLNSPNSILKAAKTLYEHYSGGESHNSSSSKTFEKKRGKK

[15] = test system: T6, Receptor-type tyrosine-protein kinase FLT3 (Homo sapiens), P36888 [D835Y]; settings: at 1 µM
T6 sequence (whole entry): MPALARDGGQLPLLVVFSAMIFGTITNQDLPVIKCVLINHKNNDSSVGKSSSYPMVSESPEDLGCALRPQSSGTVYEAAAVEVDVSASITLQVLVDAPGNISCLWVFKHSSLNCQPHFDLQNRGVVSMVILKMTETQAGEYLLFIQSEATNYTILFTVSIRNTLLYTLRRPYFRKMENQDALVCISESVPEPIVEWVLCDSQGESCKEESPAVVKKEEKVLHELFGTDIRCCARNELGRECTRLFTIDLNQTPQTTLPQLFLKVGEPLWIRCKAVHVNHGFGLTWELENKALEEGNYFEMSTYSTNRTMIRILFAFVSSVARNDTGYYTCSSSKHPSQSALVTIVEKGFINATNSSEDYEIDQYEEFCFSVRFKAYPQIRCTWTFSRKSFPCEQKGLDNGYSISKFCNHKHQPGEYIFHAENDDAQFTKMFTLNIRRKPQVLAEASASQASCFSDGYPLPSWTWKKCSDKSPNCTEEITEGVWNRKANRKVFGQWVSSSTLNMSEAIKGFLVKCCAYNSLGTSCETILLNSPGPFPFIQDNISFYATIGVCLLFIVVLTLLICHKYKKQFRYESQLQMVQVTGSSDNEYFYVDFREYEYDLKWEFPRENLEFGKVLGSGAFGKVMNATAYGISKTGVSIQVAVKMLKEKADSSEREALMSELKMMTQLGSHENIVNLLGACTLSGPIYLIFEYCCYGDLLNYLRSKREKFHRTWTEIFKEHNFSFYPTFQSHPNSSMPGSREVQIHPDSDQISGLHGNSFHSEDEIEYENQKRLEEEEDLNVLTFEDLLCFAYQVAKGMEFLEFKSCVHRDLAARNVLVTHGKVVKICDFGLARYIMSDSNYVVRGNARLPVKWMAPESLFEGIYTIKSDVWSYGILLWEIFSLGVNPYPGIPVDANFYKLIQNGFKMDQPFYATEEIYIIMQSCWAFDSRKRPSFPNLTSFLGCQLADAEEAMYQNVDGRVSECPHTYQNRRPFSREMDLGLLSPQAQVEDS

[16] = target: Vascular endothelial growth factor receptor 3 (Homo sapiens) (UniProt P35916); settings: at 0.1 µM
[17] = target: Vascular endothelial growth factor receptor 3 (Homo sapiens) (UniProt P35916); settings: at 1 µM
[18] = target: Macrophage colony-stimulating factor 1 receptor (Homo sapiens) (UniProt P07333); settings: at 0.1 µM
[19] = target: Macrophage colony-stimulating factor 1 receptor (Homo sapiens) (UniProt P07333); settings: at 1 µM
[20] = target: Tyrosine-protein kinase Fyn (Homo sapiens) (UniProt P06241); settings: at 0.1 µM
Tyrosine-protein kinase Fyn (Homo sapiens), sequence (P06241 2-537 limits assumed): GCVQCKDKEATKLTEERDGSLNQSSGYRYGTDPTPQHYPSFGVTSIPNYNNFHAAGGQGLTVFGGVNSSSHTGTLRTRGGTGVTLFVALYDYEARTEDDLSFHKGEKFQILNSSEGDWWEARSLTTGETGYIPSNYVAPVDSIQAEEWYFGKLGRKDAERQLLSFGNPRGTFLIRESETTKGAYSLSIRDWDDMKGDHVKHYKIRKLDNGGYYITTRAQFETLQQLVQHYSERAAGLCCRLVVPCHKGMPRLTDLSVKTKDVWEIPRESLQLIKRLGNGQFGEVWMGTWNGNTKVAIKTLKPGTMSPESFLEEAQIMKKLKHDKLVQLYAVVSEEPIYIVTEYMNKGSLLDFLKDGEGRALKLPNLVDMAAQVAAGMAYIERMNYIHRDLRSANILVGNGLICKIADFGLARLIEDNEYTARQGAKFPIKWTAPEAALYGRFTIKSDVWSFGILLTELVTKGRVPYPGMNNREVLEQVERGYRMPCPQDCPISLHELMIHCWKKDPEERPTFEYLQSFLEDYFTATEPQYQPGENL

Vascular endothelial growth factor receptor 3 (Homo sapiens), sequence (P35916 whole entry): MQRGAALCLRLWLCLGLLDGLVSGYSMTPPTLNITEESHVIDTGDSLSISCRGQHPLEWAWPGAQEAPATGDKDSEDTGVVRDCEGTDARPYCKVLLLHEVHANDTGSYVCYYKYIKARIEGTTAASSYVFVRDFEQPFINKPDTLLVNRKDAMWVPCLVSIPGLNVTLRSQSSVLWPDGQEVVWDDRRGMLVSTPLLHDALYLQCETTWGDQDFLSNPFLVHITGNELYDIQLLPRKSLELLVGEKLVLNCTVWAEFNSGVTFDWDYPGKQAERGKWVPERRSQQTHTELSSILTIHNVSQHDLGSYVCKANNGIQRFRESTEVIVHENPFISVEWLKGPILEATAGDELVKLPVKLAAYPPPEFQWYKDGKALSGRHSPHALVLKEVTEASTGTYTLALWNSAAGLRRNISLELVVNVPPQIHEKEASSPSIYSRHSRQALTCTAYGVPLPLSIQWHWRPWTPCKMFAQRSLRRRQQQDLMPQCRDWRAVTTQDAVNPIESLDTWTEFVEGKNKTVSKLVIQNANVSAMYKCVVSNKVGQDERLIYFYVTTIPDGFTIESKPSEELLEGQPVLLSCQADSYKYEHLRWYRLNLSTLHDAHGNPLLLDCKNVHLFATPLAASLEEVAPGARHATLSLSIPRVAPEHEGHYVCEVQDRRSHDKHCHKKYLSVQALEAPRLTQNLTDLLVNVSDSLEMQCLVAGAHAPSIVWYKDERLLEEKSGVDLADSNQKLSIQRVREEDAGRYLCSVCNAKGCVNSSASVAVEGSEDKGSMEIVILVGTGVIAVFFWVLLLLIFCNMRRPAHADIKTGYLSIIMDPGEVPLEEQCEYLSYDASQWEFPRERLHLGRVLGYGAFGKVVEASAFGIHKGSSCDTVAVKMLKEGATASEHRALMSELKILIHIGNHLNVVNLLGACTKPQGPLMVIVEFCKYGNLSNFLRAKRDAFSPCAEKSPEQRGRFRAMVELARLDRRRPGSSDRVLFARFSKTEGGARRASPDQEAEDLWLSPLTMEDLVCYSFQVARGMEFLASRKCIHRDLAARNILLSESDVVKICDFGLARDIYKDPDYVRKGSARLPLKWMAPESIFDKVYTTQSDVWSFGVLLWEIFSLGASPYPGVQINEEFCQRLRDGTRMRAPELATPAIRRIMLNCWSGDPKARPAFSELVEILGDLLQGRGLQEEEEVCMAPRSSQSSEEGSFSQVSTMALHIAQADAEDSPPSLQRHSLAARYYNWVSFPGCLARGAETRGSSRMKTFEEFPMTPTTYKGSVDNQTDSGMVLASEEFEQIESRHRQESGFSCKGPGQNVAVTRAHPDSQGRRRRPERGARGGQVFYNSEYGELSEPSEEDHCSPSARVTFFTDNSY
Serine/threonine-protein kinase PLK1 (Homo sapiens), sequence (P53350 whole entry): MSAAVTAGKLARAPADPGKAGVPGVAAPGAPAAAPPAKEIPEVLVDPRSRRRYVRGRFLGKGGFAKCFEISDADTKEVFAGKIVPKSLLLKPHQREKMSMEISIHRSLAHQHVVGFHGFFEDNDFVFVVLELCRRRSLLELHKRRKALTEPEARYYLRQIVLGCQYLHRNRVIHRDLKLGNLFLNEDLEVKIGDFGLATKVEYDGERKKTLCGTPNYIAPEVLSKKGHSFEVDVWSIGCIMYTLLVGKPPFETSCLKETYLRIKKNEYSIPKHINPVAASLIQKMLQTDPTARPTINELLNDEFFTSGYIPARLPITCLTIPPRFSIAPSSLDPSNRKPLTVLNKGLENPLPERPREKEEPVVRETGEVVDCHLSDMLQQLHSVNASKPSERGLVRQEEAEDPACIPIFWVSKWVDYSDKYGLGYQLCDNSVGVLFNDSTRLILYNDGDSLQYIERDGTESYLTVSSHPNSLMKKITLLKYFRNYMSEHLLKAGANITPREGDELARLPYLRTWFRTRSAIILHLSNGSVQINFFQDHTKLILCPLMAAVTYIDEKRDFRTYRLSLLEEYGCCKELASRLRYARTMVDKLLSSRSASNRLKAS
Serine/threonine-protein kinase Nek7 (Homo sapiens), sequence (Q8TDX7 whole entry, looked up): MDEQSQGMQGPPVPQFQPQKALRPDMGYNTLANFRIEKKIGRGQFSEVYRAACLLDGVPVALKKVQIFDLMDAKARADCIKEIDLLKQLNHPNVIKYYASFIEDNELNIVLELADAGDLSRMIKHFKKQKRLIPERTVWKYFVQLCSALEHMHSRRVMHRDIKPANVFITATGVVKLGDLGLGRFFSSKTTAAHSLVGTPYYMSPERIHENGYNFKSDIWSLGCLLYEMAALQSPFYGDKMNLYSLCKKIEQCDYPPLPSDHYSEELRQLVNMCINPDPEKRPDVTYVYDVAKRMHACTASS
Macrophage colony-stimulating factor 1 receptor (Homo sapiens), sequence (P07333 whole entry): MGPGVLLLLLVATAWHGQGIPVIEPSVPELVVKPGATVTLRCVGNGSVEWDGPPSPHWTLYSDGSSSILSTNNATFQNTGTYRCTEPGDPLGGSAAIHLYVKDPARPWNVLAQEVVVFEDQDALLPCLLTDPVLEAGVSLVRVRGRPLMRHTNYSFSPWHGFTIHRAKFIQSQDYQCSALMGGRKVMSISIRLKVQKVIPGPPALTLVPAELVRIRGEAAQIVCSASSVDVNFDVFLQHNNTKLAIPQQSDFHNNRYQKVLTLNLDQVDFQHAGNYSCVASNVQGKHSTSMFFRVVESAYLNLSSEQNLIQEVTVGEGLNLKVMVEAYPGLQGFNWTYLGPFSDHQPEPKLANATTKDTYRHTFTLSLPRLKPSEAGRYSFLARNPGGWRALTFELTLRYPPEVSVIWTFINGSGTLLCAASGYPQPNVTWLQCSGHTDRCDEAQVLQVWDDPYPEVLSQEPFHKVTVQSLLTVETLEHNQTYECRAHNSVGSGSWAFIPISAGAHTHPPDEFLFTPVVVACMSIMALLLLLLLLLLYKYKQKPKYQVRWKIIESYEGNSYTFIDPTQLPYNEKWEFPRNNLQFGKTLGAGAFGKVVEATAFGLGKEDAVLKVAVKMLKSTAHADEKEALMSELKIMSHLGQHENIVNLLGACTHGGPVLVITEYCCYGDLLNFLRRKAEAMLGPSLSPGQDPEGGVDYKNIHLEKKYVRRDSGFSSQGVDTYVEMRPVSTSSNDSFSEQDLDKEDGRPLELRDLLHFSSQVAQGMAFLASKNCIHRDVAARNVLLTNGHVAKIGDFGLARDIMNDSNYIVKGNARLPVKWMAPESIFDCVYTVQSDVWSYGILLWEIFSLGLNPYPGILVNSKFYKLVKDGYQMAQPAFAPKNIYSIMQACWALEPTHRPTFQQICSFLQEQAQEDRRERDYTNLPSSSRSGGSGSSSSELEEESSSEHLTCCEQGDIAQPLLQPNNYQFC
Serine/threonine-protein kinase Nek6 (Homo sapiens), sequence (Q9HC98 whole entry): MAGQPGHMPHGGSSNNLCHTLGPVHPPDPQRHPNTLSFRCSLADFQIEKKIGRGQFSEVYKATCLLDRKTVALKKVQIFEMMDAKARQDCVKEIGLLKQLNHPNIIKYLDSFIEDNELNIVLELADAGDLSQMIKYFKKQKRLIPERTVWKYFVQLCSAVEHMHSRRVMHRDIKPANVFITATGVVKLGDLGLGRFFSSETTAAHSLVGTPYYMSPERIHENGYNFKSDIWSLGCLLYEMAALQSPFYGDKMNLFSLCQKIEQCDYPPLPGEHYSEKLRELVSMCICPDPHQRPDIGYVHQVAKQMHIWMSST

SMILES | inhibition [1] | inhibition [2] | inhibition [3] | inhibition [4] | inhibition [5] | inhibition [6] | inhibition [7] | inhibition [8] | inhibition [9] | inhibition [10] | inhibition [11] | inhibition [12] | inhibition [13] | inhibition [14] | inhibition [15] | inhibition [16] | inhibition [17] | inhibition [18] | inhibition [19] | inhibition [20]
C[C@@H](Oc1cc(-n2cnc3ccc(OC[C@@H](O)CO)cc32)sc1C(N)=O)c1ccccc1Cl | -0.86% | 13.6% | 55% | 3.01% | 19.7% | -1.54% | -3.82% | 0.63% | 0.36% | 62.4% | 91.4% | 92.2% | 93.5% | 1.27% | 8.15% | 3.69% | 22.8% | 0.22% | 9.24% | 0.14%
CN(C)c1cc2c(Nc3ccc4c(cnn4Cc4ccccc4)c3)ncnc2cn1 | 3.38% | 0.59% | 2.49% | 3.29% | 3.45% | 0.57% | 2.34% | 1.52% | 1.66% | 6.89% | 6.27% | 3.14% | 3.09% | 5.61% | 1.61% | 2.71% | 2.4% | 1.36% | 3.34% | 3.84%
